A selection: hits, their analogues and other compounds. The true share with any hit is near 3.9%.
GALC G270D up = A Novel Cell-Based Assay to Identify Small Molecules for B -Galactocerebrosidase | 145M-Twi-hGALC-G270D cells (Twitcher mouse brain line with human GALC G270D), HMU-beta-Gal fluorescence, 48 h | P54803 | AID 1159614, 2016 | Potency, µM (highest dose often 57.5 µM), actives largely listed as activators | hit rate 0.1% among 45,000; further: potency means the concentration at half of the fitted maximal effect; 0% is about no effect; nearly all actives have a fitted effect of over 65% in size
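Fluorescence readout: HMU-β-gal cleavage by mutant GALC (0.1 mM final, citrate/phosphate pH 5.2 with 1 mg/mL taurocholate), stopped with carbonate/bicarbonate plus Triton X-100. Cells: murine Twitcher 145M-Twi expressing human G270D GALC; qHTS for activators.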
NTMT1 inh = Primary qHTS for Inhibitors of N-terminal methyltransferase 1 (NTMT1): MTaseGlo Assay | N-terminal Xaa-Pro-Lys N-methyltransferase 1 (Homo sapiens), Q9BV86 | NTMT1 MTase-Glo SAH luminescence, purified enzyme | Potency, µM (top dose mostly 114 µM), without a hit: top-dose activity change, negative = inhibition, usual class: inhibitors | hit rate 2.5% among 59,000;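 further: potency means the concentration at half of the fitted maximal effect; plate controls were DMSO vehicle for no effect and no enzyme for full effect; nearly all actives have a fitted effect of over 65% in size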
Target sequence (Q9BV86 whole entry, looked up): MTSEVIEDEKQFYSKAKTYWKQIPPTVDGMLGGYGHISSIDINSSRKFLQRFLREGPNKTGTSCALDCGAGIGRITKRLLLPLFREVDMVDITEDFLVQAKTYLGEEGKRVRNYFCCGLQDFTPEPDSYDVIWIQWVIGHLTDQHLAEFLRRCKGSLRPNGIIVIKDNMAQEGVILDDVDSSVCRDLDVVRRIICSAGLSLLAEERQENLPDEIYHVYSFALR
p53null 32C tox = qHTS Screen for Compounds that Selectively Target Cancer Cells with p53 Mutations: Cytotoxicity of p53 Null Cells at the Permissive Temperature; Potency, µM (top dose mostly 46.1 µM), for the others: at the highest dose activity change, negative = cytotoxicity, hits mostly cytotoxic; hit rate 0.62% among 55,000; H1299-neo p53 null cells, ATP luminescence, 24 h, 32C; AID 903, 2007;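 further: potency means the concentration at half of the fitted maximal effect; 0% = DMSO only and -100% = full killing by 100 µM tamoxifen; nearly all actives have a fitted effect of over 55% in size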
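H1299-neo (p53 null) cells, 600/well, treated 24 h at 32C with compound up to 46 uM; ATPlite luminescence viability, normalized to DMSO and 100 uM tamoxifen; AC50 by Hill fit.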
p53null 39C tox = qHTS Screen for Compounds that Selectively Target Cancer Cells with p53 Mutations: Cytotoxicity of p53 Null Cells at the Nonpermissive Temperature. H1299 p53-null (neo) cells, 39C, ATPlite viability, 24 h. Potency, µM (top dose mostly 46.1 µM), for inactives: at the highest dose activity, negative = cell killing, usual class: cytotoxic. hit rate 0.97% among 55,000. AID 904, 2007;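 further: potency means the concentration at half of the fitted maximal effect; 0% = DMSO only and -100% = full killing by 100 µM tamoxifen; nearly all actives have a fitted effect of over 50% in size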
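Cells seeded at 600/well, 37C overnight. Compound added (up to 46 uM), plates shifted to 39C for 24 hr. ATPlite added, luminescence read after 20 min at room temperature.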
FH mod = Identification of activators of human fumarate hydratase by quantitative high-throughput screening | Fumarate hydratase, mitochondrial (Homo sapiens), P07954 | FH coupled MDH/diaphorase resazurin fluorescence, 15 min | Potency, µM (series often up to 79.9 µM), without a hit: at the highest dose activity change, negative = inhibition, hits mostly inhibitors | hit rate 0.22% among 54,000 | AID 1347055, 2019; further: potency means the concentration at half of the fitted maximal effect; on the % scale 0 is the no-effect control and ±100 the full control effect; the screen sought activators but most active calls are inhibition curves; nearly all actives have a fitted effect of over 45% in size
GPR32 ag = qHTS for Agonists of Human Resolvin D1 Receptor DRV1; CHO-K1 GPR32 beta-arrestin PathHunter luminescence, 90 min; zero percent set by DMSO-only wells; hit rate 2.5% among 48,000; Probable G-protein coupled receptor 32 (Homo sapiens), O75388; activation, % at 76.9 µM;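 active means activation of at least 60% and not above a set upper limit, about 1 call in 100 departs from these limits; inconclusive means activation of 40% to 60%, or above that upper limit; inactive means activation under 40%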; further: 0% is about no effect
Target sequence (O75388 whole entry, looked up): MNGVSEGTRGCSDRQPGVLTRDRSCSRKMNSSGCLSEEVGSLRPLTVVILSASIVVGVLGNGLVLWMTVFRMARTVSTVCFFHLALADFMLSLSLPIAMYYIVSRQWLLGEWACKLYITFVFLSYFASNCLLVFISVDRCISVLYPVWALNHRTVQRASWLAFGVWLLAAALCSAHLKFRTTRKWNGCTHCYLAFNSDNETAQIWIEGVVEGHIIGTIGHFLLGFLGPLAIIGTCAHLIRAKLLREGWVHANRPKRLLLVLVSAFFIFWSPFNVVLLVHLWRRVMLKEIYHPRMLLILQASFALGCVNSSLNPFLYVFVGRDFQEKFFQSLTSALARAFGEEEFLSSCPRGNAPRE
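Beta-arrestin recruitment read-out: luminescence from complemented beta-Gal in CHO-K1 GPR32 PathHunter cells, measured 1 h after detection reagent at ambient temperature following 90 min compound exposure at 37 °C; DMSO served as basal (EC0) control.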
Numbers without * were called inactive; i = inactive; ? = inconclusive; / = no result shown; ! = not confirmed by another sample; [ ] = another dose, or the depositor's remark. Unless noted, the call rests on the fitted dose curve; in most records, active means well fitted curve in the direction sought with a large enough effect; inconclusive means small, poorly fitted or top-dose-only effect, or another doubt; inactive means no such curve, though single readings can be large; an effect the other way counts as inactive or inconclusive.

SMILES	GALC G270D up	NTMT1 inh	p53null 32C tox	p53null 39C tox	FH mod	GPR32 ag
Cc1cc(OCC(=O)N2CCC(c3nc4ccccc4s3)CC2)ccc1Cl	i	7%	27%	?	?	78*
CC(=O)Nc1ccc(NC(=O)c2nc(SCc3ccccc3C)ncc2Cl)cc1	i	-6%	-10%	-6%	-2%	65*
CNc1oc(-c2cccc(-c3ccccc3)c2)nc1C#N	/	-10%[57.5 µM]	/	/	/	/
COc1cc(Cl)c(NC(=O)CN(C)S(=O)(=O)c2ccc3c(c2)CCCC(=O)N3)c(OC)c1	i	9%	-10%	?	-16%	67*
CCN(CC)S(=O)(=O)c1nnc(NC(=O)c2ccc(C(C)C)cc2)s1	i	9%	-6%	-15%	14%	75*
CC(C)c1nc(-c2ccc(NC(=O)Nc3cccc(C(F)(F)F)c3)c3ccccc23)c2c(N)nccn12	/	3%[57.5 µM]	/	/	-12%	/
Cc1ccc(-c2ccc(=O)n(CC(=O)N(C)C3CCCCCC3)n2)cc1	/	-8%[57.5 µM]	/	/	/	/
COCCCNC(=O)c1[nH]c2cc(OC)ccc2c1Sc1ccc(C)cc1	i	?	-13%	16µM*	-30%	-4
CCOC(=O)c1cccc(NC(=O)CC(c2cc(OC)c(OC)c(OC)c2)N2Cc3ccccc3C2=O)c1 (stereo not drawn)	i	89µM*	-3%	6%	-13%	-8
CCC1CCCCN1CCCNC(=O)c1cc2c(Cl)nc3ccc(C)cc3c2s1 (stereo not drawn)	i	28µM*	-3%	20µM*	-15%	-6
Cc1ccc(-c2nc3ccccc3[nH]2)cc1NC(=O)COc1cccc(C)c1C	i	-16%	-18%	?	12%	32
OC[C@@]1(O)CO[C@@H](OC[C@H]2O[C@@H](OCc3ccccc3)[C@H](O)[C@@H](O)[C@@H]2O)[C@@H]1O	/	-8%[29.8 µM]	/	/	8%[53.3 µM]	/
Cc1nc([C@](C)(O)CO)sc1-c1cnc(N)c(O[C@H](C)c2cc(F)ccc2-n2nccn2)c1	/	-3%[57.5 µM]	/	/	2%	/
Cc1ccc(Cl)cc1N1CCN(C(=O)C2CCN(Cc3nc(-c4cccc(Cl)c4)oc3C)CC2)CC1	i	0%	0%	25µM*	-23%	15
COc1cc(O)c2c(=O)c(O)c(-c3ccc(O)c(O)c3)oc2c1	/	25µM*	/	/	-8%	/
CSc1cccc(N2C(=O)N(Cc3ccc([N+](=O)[O-])cc3)c3ccccc3S2(=O)=O)c1	i	1%	-8%	-5%	-17%	-5
COc1ccc(/C=C/C(=O)Nc2sc(C)c(C)c2C(=O)O)cc1	i	?	3.2µM*	0.79µM*	-29%	-5
Cc1c(-c2cnccn2)ssc1=S	/	3.2µM*	/	/	/	/
CC(=O)c1cccc(NC(=O)c2cc(-c3ccc4c(c3)OCCO4)on2)c1	i	?	2µM*	3.2µM*	3%	-28
CC/C=C/C(O)C(O)C1=C(C)C(=O)C2(O1)C(=O)NC(OC)(C(=O)c1ccccc1)C2O (stereo not drawn)	/	9%[29.8 µM]	/	/	-1%[53.3 µM]	/
CCOc1ccc(-c2cn3nc(CC(C)C)sc3n2)cc1	i	6%	?	?	-17%	25
CC(=O)c1ccc(N2CCN(C(=O)CS(=O)(=O)c3cccc4nsnc34)CC2)cc1	i	-19%	-7%	18%	1%	88*
Cc1cc(CN2CCN(c3ccccc3F)CC2)cs1	i	18%	-8%	-25%	-21%	102*
Cc1cc(-c2ccccc2)n2ncc(C(=O)Nc3ccccc3Sc3ccccc3)c2n1	/	7%	/	/	/	/
CC(=O)Nc1sc2c(c1C#N)CCN(C(C)C)C2	/	9%	/	/	/	/
SMILES	GALC G270D up	NTMT1 inh	p53null 32C tox	p53null 39C tox	FH mod	GPR32 ag
O=c1c(O)c(-c2ccc(O)cc2)oc2cc(O)cc(O)c12	/	?	/	/	-13%[53.3 µM]	/
Cc1sc(NC(=O)Cc2ccc3c(c2)OCO3)nc1-c1ccc2c(c1)CCN2C(=O)c1ccccc1Cl	/	28%	/	/	/	/
COc1ccc(NS(=O)(=O)c2ccc3[nH]c4c(c3c2)CCCC4)cc1OC	i	-17%	-8%	12%	?	14
CC(Nc1ccc([S+](=O)([O-])Nc2nccs2)cc1)c1ccccc1 (stereo not drawn)	/	6%	/	/	/	/
Cc1ccc(N(CC(C)C)S(=O)(=O)c2nnc(NC(=O)c3ccco3)s2)cc1	i	-3%	9%	-10%	-9%	35
O=S(=O)(Nc1nc2n(n1)C(c1ccc(F)cc1)C=C(c1ccccc1)N2)c1ccc(Cl)cc1 (stereo not drawn)	i	?	11%	-3%	-29%	?
CCC(C)(C)c1ccc(CC(C)CN2C[C@@H](C)O[C@@H](C)C2)cc1 (stereo partly drawn)	i	-51%[57.5 µM]	/	/	8%[53.3 µM]	113*
O=[S+]([O-])(Nc1nccs1)c1ccc(NCc2cccc(Cl)c2)cc1	/	13%	/	/	/	/
Cc1cccc(N(CC(=O)NCCSc2ccc(Cl)cc2)S(C)(=O)=O)c1C	i	20%	15%	0%	-12%	103*
C=CC(C)(CC/C=C(\C)C(=O)OC)OC1OC(COC(=O)CC(C)(O)CC(=O)O)C(O)C(O)C1O (stereo not drawn)	/	-13%[29.8 µM]	/	/	2%[53.3 µM]	/
CCOc1c(Cl)cc(CNc2ccc3[nH]c(=O)[nH]c3c2)cc1OC	i	-3%	12%	-7%	-24%	85*
CCn1c(=O)cc(OCC(=O)N2CCN(c3ccc(C)cc3)C(C)C2)c2ccccc21 (stereo not drawn)	i	-19%	-4%	25µM*	-7%	74*
CCOC(=O)c1cccc(Nc2nc(C(=O)OCC)nc3ccccc23)c1	i	-1%	20%	22%	-24%	-9
COc1cc2c(cc1OC)/C(=C/c1ccc(O)cc1)C(=O)N2	/	?	/	/	0%	/
CCOC(=O)c1cnc2ccc(-c3cncc(NS(=O)(=O)c4ccccc4)c3)cn12	/	28µM*	/	/	23%	/
O=C1NC(=O)C(c2cnc3ccccn23)=C1c1cn2c3c(cc(F)cc13)CN(C(=O)N1CCCCC1)CC2	/	27µM*!	/	/	-9%	/
CCCCN(C)C(=O)Cn1nc(-c2ccc(C(C)=O)cc2)ccc1=O	/	10%	/	/	/	/
CC(C)(C)OC(=O)N1CCN(c2ccc(NCc3nnc(-c4ccc(C#N)cc4)o3)cc2)CC1	/	15%	/	/	/	/

Source: PubChem
